About 2,100 (0.62%) of roughly 340,000 compounds were called active. Not all results are given here. Potency and affinity values are given separately. A number with no mark means an inactive call.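 The calls were made as follows: active = first-screen hits whose inhibition reached a set limit at any dose in the follow-up dose series; inconclusive = inhibition above the set first-screen limit but never retested; inactive = the rest.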

For orientation: inhibition means the change of the read-out against control, counted positive when it falls.

Rac GTPase-activating protein 1 (Homo sapiens), sequence (Q9H0H5 whole entry, looked up): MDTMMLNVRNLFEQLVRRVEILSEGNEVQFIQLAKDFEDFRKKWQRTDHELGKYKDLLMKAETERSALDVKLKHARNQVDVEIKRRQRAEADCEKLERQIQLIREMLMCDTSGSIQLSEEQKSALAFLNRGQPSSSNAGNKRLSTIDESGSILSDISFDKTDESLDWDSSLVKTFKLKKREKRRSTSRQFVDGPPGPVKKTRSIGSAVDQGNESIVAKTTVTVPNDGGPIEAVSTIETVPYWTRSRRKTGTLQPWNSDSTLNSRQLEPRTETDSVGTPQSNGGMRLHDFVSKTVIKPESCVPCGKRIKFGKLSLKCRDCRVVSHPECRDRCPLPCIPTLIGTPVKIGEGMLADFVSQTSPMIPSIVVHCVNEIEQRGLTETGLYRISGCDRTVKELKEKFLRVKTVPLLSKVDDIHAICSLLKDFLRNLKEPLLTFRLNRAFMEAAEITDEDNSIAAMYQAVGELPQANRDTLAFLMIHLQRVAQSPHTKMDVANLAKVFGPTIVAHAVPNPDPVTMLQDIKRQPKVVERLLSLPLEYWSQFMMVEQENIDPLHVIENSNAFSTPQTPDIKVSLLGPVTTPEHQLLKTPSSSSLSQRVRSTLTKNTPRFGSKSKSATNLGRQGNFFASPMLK

The assay concerns the target Rac GTPase-activating protein 1 (Homo sapiens) (UniProt Q9H0H5). Kind of assay: blockers of MgcRacGAP-driven Rac1 GTP hydrolysis – biochemical, ADP Hunter fluorescence, primary and confirmatory, confirmation (AID 624330).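 Also: fluorescence reports GDP produced by GAP-driven GTP hydrolysis.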 The conditions noted are these: MgcRacGAP-stimulated Rac1 GTP hydrolysis, at 30 µM, hits give high values, GST-tagged Rac1 F28L mutant substrate.
Take `COc1ccc(N=Cc2cc(Cl)ccc2O)cc1Cl`: the inhibition was 15.8%. Turning to `Oc1ccc(Cl)cc1C=Nc1ccc(Br)cc1`, the inhibition is 7.16%. The value for `c1ccc(C2=Nn3c(nnc3-c3ccco3)SC2)cc1` was 18%. For `Fc1ccc(C2=Nn3c(nnc3-c3ccco3)SC2)cc1`, the inhibition was 1.81%. The same measure for `CN(CC(=O)NCc1ccncc1)S(=O)(=O)c1cc(Cl)ccc1Cl`: 1.23%; for `COc1ccc(NC(=O)c2c[nH]c(=O)n(-c3ccc(C)c(C)c3)c2=O)cc1OC`: -10.4%. Regarding `CC1=NN(c2ccccc2)C(=O)C1c1ccccc1` (centres undefined), the inhibition was 26.3%. The same measure for `CC1=NN(c2ccccc2)C(=O)C1(C)C`: 12.1%; for `COc1ccc(CNC(=O)CSc2nnc3c(n2)[nH]c2ccccc23)cc1`: 3.19%; for `COc1ncnc2c1ncn2CCCNCc1ccccc1`: 20.3%. Consider `CSc1ncnc2c1ncn2CCCNCc1ccccc1`, for which the inhibition is 17.1%. The same measure for `Cc1ccc(NCCCn2cnc3c(OCc4ccccc4)ncnc32)cc1C`: 26.1%; for `CSc1ncnc2c1ncn2CCCNCCCc1ccccc1`: 17.5%; for `CCOCCCNC(=O)c1cc(Cl)c(NC(=O)C2=C(C)OCCS2)cc1OC`: 9.37%. The same measure for `OCC[C@H]1C[C@@H](O)[C@H](O)[C@]2(CCc3ccccc3CO2)O1`: -0.41%; for `CN1CCN(c2cc(N3CCN(C(=O)c4ccco4)CC3)c3c4c(onc24)-c2ccccc2C3=O)CC1`: 14.2%; for `CCN1CCN(c2cc(N3CCN(C(=O)c4ccco4)CC3)c3c4c(onc24)-c2ccccc2C3=O)CC1`: 25.5%. Consider `Cc1nc(NC(=O)CCCC(=O)Nc2nc(C)c(C)s2)sc1C`, for which the inhibition is 3.32%.

Take `CCc1cc(=O)oc2c(C)c(OC(C)C(=O)NCC3CCC(C(=O)O)CC3)ccc12` (centres undefined): the inhibition was 0.46%. The value for `CCN(C(=O)Cn1cc(C(=O)C(=O)N2CCOCC2)c2ccccc21)c1ccccc1` was 7.38%; that for `C=C(CC)C(=O)c1ccc(OCC(=O)O)c(Cl)c1Cl` was 4.69%; that for `O=C(O)COc1ccc2nsnc2c1Cl` was 6.84%. The value for `CN1CCN(C(=O)CN(CCc2ccccc2)S(C)(=O)=O)CC1` was 1%; that for `CS(=O)(=O)Nc1cccc(C2=NN(C(=O)c3cccc([N+](=O)[O-])c3)C(c3cccs3)C2)c1` (centres undefined) was 7.25%. The value for `CC1(C)CC(CC(=O)Nc2ccccn2)C(=O)O1` (centres undefined) was 3.54%; that for `Cc1ccc(Oc2ncccc2/C=N/O)cc1` was 5.93%.

Take `Cc1cc(Cl)ccc1OC(C)C(=O)OCC(=O)Nc1ccc2[nH]c(=O)[nH]c2c1` (centres undefined): the inhibition was 1.09%.

For the compound `COc1ccc(N2C(=O)/C(=C/c3cccs3)NC2=S)cc1`, the inhibition is 9.24%. The same measure for `CN(C)/C=C1\NC(=S)N(c2ccc(Cl)cc2)C1=O`: 17.9%; for `CCN1C(=O)/C(=C\N(C)C)NC1=S`: 12%; for `COc1ccc(N2C(=O)/C(=C/c3cccnc3)NC2=S)cc1`: 3.24%. The same measure for `Cc1cccc(C)c1NC(=O)C1CCN(S(C)(=O)=O)CC1`: -16.2%.

With `O=C1C=C(O)c2cccc(O)c2C1=O`, the inhibition is 0.71%. Turning to `O=C(O)c1cc(O)c2c(c1)C(=O)c1cccc(O)c1C2=O`, the inhibition is 28.8%.

Regarding `CNC(=O)c1sc(=S)n(-c2ccc(OC)cc2)c1N`, the inhibition was 3.75%.

Regarding `Cc1cccc(-c2ncc(S(=O)(=O)C(C)(C)C)c(N)n2)c1`, the inhibition was -7.62%.

For `CC(=O)Nc1ccc(N(C(=O)CNC(=O)c2ccco2)C(C(=O)NCc2ccco2)c2ccccc2F)cc1` (centres undefined), the inhibition is 4.97%. The same measure for `Cc1cccc(C(=O)NC(C)c2ccc(-n3ccnc3)cc2)c1C` (centres undefined): 5%; for `COc1ccc([N+](=O)[O-])cc1NC(=O)C(C)NNC(=O)c1cccc([N+](=O)[O-])c1` (centres undefined): 4.39%. The value for `CN(C)C=Nc1ccc(Cl)c(Cl)c1` was 2.39%; that for `CN(C)C=Nc1ccc2nn(-c3ccccc3)nc2c1` was 6.6%; that for `Cc1c(C(c2cc(O)ccc2O)c2c(C)n(C)n(-c3ccccc3)c2=O)c(=O)n(-c2ccccc2)n1C` was -9.5%. The same measure for `CCCN(C(=O)c1cccs1)c1c(N)n(Cc2ccccc2)c(=O)[nH]c1=O`: 4.88%; for `CSc1ncccc1C(=O)Nc1cc(C)ccn1`: 11.2%. For `COc1ccc(CC(=O)NCC2CCCN(Cc3ccc(F)c(OC)c3)C2)cc1` (centres undefined), the inhibition was -1.16%.

For `CC1=C(C(=O)N2CCOCC2)CC(CC(=O)NC2CCCC2)C(=O)N1Cc1ccc(F)cc1` (centres undefined), the inhibition was 14.4%. The value for `COc1ccc2cc(OCC(=O)NNC(=O)Nc3ccc(OC)c(OC)c3)ccc2c1` was 17.7%. The value for `COc1ccc(NC(=O)NNC(=O)COc2ccc3ccccc3c2)cc1` was 5.22%; that for `COc1ccc(NC(=O)NNC(=O)COc2ccc3cc(Br)ccc3c2)cc1` was 9.2%. The value for `COc1cccc(NC(=O)NNC(=O)COc2ccc3ccccc3c2)c1` was 2.17%; that for `COc1ccc(C(=O)N2CCNC(=O)C2CC(=O)Nc2cccc(Cl)c2Cl)cc1` (centres undefined) was -0.3%. As to `O=Cc1cn(-c2ccccc2)nc1-c1cccc([N+](=O)[O-])c1`, the inhibition was 6.3%. The same measure for `COc1ccc(C2NN=C(c3ccc(C)cc3)S2)cc1OC` (centres undefined): -0.47%; for `COc1ccc(C2NN=C(c3ccc(C)cc3)S2)cc1` (centres undefined): 7.81%; for `COc1ccc(NC(=O)CC2C(=O)NCCN2C(=O)c2ccccc2)cc1` (centres undefined): 6.95%.

Consider `CC(=O)N(C(C)=O)c1nc(-c2ccccc2)cn1/N=C/c1ccccc1`, for which the inhibition is 7.71%. Take `Nc1nc(-c2ccccc2)cn1/N=C/c1ccccc1`: the inhibition was 3.51%. The value for `Cc1ccc(S(=O)(=O)CCC(=O)Nc2nc(-c3cccnc3)cs2)cc1` was -10.2%. The same measure for `CCCc1nn2c(=O)cc(CSCC(=O)Nc3ccc(OC)cc3)nc2s1`: 1.76%; for `Cc1nnc(N2C(=O)C(O)=C(C(=O)c3ccco3)C2c2cccc3ccccc23)s1` (centres undefined): 7.61%. `CC(C)(O[C@@H]1O[C@H](CO)[C@@H](O)[C@H](O)[C@H]1O)[C@H]1Cc2cc3ccc(=O)oc3cc2O1`: the inhibition is 3.49%.

As to `CC(=O)Nc1ccc(/C=N/NC(=O)CNS(=O)(=O)c2ccccc2)cc1`, the inhibition was 9.41%.

As to `O=C(CNC(=O)c1ccccc1Br)N/N=C/c1cccnc1`, the inhibition is 7.98%. For `O=C(CNC(=O)c1ccccc1Br)N/N=C/c1ccccc1O`, the inhibition was 5.07%. The same measure for `O=C(N/N=C/c1ccc(OCc2ccccc2)cc1)c1cc[n+](Cc2ccccc2)cc1`: 13.8%. The value for `O=C(N/N=C/c1ccc(Br)cc1)c1cc[n+](Cc2ccccc2)cc1` was 4.25%; that for `CC(=O)Nc1ccc(/C=N\NC(=O)CNS(=O)(=O)c2ccc([N+](=O)[O-])cc2)cc1` was 9.49%; that for `O=C(CNS(=O)(=O)c1ccccc1)N/N=C\c1ccc(Cl)cc1` was 7.25%. The same measure for `O=C(CNS(=O)(=O)c1ccc([N+](=O)[O-])cc1)N/N=C\c1ccc(O)cc1`: 20.8%; for `COc1cc(C2N(c3cc(C)on3)C(=O)C3CCCN32)cc(OC)c1OC` (centres undefined): 4.47%; for `CCOC(=O)C(=O)/C(=C\N(C)C)c1onc(-c2c(F)cccc2Cl)c1C(=O)OC`: 4.69%.

On to `CSc1nc(C)cc(OCC#N)n1`, for which the inhibition is 5.78%. Consider `Cc1cccc(NC(=S)N2CCN(S(=O)(=O)c3ccc(F)cc3)CC2)c1`, for which the inhibition was 8.03%. Regarding `CCCCCCN1C[C@@H](n2cc(COC(=O)c3ccccc3)nn2)[C@H](O)C[C@@H]1c1ccc(Cl)cc1`, the inhibition was 8.49%. With `Nc1ccc(-c2cn3cccnc3n2)cc1`, the inhibition is -4.77%.

Take `COc1cccc(N2CCN(C(=O)CCc3nnc4ccc(N5CCCC5)nn34)CC2)c1`: the inhibition was 18%. Consider `O=C(COc1ccc(Cl)cc1)Nc1cc(S(=O)(=O)N2CCCCC2)ccc1N1CCCCC1`, for which the inhibition is -10.3%. Regarding `C=CCNC(=O)c1snnc1-c1ccccc1`, the inhibition was 5.75%.

On to `O=C(Cn1cnc([N+](=O)[O-])n1)N/N=C/c1ccccc1O`, for which the inhibition is 4.85%. The value for `COc1ccc(/C=N/NC(=O)Cc2cccs2)cc1` was 3.05%; that for `CCN(CC)c1ccc(/C=N/NC(=O)Cc2cccs2)cc1` was 18.5%; that for `O=C(C[n+]1ccccc1)N/N=C/c1ccc(Br)cc1` was -2.09%.

Take `O=C(C[n+]1ccccc1)N/N=C/c1ccc(C(=O)O)cc1`: the inhibition is 2.14%.

On to `O=C(Cn1cnc([N+](=O)[O-])n1)N/N=C/c1cc(Cl)ccc1O`, for which the inhibition was 11.2%. For `CCOc1ccc(NC(=O)COc2cccc3cccnc23)cc1S(=O)(=O)N1CCCC1`, the inhibition was 5.24%. The same measure for `CC(C)c1[nH]nc2c1C(c1cccs1)C(C#N)=C(N)O2` (centres undefined): 8.28%; for `CC(C)(C)S(=O)(=O)c1cnc2c(S(=O)(=O)c3ccccc3)cnn2c1N`: -3.04%. The value for `N#CCC(=O)Nc1ccc(C(=O)OCC(=O)N=c2sccn2Cc2ccccc2Cl)cc1` was 5.66%; that for `CCOC(=O)c1c[nH]c(=O)c(Br)c1O` was 4.86%.

In the case of `COc1ccc(NS(=O)(=O)c2cc(NC(=O)c3ccco3)ccc2N2CCCC2)cc1`, the inhibition is -4.14%. The same measure for `COc1ccc(C(=O)OCC(=O)Nc2ncc([N+](=O)[O-])s2)cc1OC`: 21.6%; for `O=C(COC(=O)COc1ccccc1)Nc1ncc([N+](=O)[O-])s1`: 11.1%. Consider `C/C(=N\OC(=O)Nc1ccc(Cl)cc1)c1ccc(F)c(F)c1`, for which the inhibition was 6.77%. The value for `CCOC(=O)N1CCN(C(=O)Cc2cccs2)CC1` was 9.5%.
